Consider 6 sequences from patent US20060069055, “Delivery of polynucleotides” (published 2006).

Chain of NF-kB p50/p50 homodimer (P19838 1-433, one chain of several): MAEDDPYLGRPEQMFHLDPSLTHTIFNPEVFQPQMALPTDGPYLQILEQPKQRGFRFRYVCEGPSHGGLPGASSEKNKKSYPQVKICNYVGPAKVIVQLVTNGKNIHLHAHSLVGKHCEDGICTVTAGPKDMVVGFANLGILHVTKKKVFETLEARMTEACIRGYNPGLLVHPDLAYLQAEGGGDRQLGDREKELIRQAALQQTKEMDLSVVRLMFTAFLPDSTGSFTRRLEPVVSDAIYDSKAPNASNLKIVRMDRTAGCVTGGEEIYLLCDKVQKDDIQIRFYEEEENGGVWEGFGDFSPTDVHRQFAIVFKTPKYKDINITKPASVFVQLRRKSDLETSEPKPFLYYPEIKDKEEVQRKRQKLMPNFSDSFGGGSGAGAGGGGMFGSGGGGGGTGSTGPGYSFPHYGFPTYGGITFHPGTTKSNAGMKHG

The assay concerns the target NF-kB p50/p50 homodimer (Homo sapiens, UniProt P19838 P19838:1-433). Kind of assay: EMSA. Particulars: protein: extract; tags: nuclear extract of LPS-stimulated THP-1 cells; chain copies: 2 stated; dsDNA, one strand shown. From the text: The EMSA assay was employed to characterize oligonucleotide decoys for the NF-κB transcription factor. […] Using the above modified oligonucleotides to compete for binding for the above-mentioned NF-κB family members, it was possible to compare the binding affinity of these oligonucleotides against the high affinity radiolabeled probe and each other. This assay has also enabled the design of a decoy which selectively binds particular members of the NF-κB family. By using increasing concentrations of various oligonucleotides, it was observed that, by deleting or changing targeted residues in the binding site, it was possible to specifically decrease the binding of the decoy molecule to p50/p50 homodimers, while retaining the affinity for p65/p50 and cRel/p50 heterodimers.
The NF-κB gel shift assays (EMSA) were performed as follows. A double-stranded oligonucleotide containing a consensus NF-κB binding site (5′ […].GGC 3′) (SEQ ID NO: 26) was end-labeled with γ³²P-ATP using T4 Polynucleotide Kinase (Promega). One microgram of a nuclear extract prepared from LPS stimulated THP-1 cells (human monocyte cell line) was incubated with 35 fmol of radiolabeled probe in the presence or absence of competing unlabeled NF-κB double-stranded oligonucleotides (dsODN) or scrambled dsODN. The incubations were carried out at room temperature for 30 minutes in a 20 μl reaction volume composed of 10 mM Tris-HCl pH 8, 100 mM KCL, 5mM MgC12, 2mM DTT, 10% Glycerol, 0.1% NP-40, 0.025% BSA and 1 μg Poly-dIdC. The reactions were loaded onto a 6% polyacrylamide gel, subjected to electrophoresis and dried. The dried gels were imaged and quantitated using a Typhoon 8600 Phosphorlmager (Amersham) and ImageQuant software. The identity of the NF-κB proteins contained in complexes bound to the radiolabeled oligonucleotide probe were identified by pre-incubating the reactions for 5 minutes with individual antibodies specific for each member of the NF-κB family prior to the addition of the radiolabeled probe.
In general terms: In EMSA bound probe runs differently from free probe, usually more slowly.
Regarding TCGGACTTTCCTC, the IC50 worked out at 97 fold molar excess.

TTGAGGACTTTCCAGGCTC yielded an IC50 of 85 fold molar excess.

In the case of AGTTGAGGATTTCCCAGGC, the IC50 was 84 fold molar excess.

The sequence AGTTGAGGATTTCCAGGC had an IC50 of 82 fold molar excess.

For the sequence TCGGACTTTCCCTC, the IC50 is 62.5 fold molar excess.

In turn, AGTTGAGGGATTTCCAGGC gave an IC50 of 69 fold molar excess.
